Assay results: PubChem BioAssay (Tox21)
Several values for one entry are separate records, joined by “and”; a condition that tells them apart may be missing. Equal entries are not always repeated. Inconclusive results are not listed. A structure can be active in one record and inactive in another. Activity calls are given as the source filed them. Unless noted, calls follow the shape of the dose curve; as a rule, active = well fitted curve in the direction sought with a large enough effect in the repeat runs; inconclusive = weak or mixed curves; inactive = no such curve, though single readings can be large; an effect the other way counts as inactive or inconclusive.

Tests used:
[1] = Caspase-3/7 induction in HepG2 cells by small molecules, qHTS assay (AID 1346978); also: nearly all actives have a fitted effect of over 15% in size
How it was run: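 Caspase-3/7 induction was measured by Caspase-Glo 3/7 luminescence (30 min, room temperature) after a 17 hr compound exposure of wild-type HepG2 cells seeded at 2,000 per well and pre-incubated 5 hr.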

[2] = Caspase-3/7 induction in CHO-K1 cells by small molecules, qHTS cell viability counter screen (AID 1346979); also: nearly all actives have a fitted effect of over 35% in size
How it was run: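 Viability readout by fluorescence (CellTiter-Fluor) on wild-type CHO-K1 cells exposed for 16hr at 37C and 5% CO2 to compounds delivered in DMSO; reagent incubated 1hr before reading.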

[3] = Caspase-3/7 induction in CHO-K1 cells by small molecules, qHTS assay (AID 1346980); also: nearly all actives have a fitted effect of over 15% in size
How it was run: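 Luminescent Caspase-Glo 3/7 read (30min, room temperature) quantified apoptosis induction. Cells were wild-type CHO-K1, treated with compound for 17hr at 37 C and 5% CO2.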

[4] = Caspase-3/7 induction in HepG2 cells by small molecules, qHTS cell viability counter screen (AID 1346981); also: series mostly up to about 92 µM; nearly all actives have a fitted effect of over 30% in size
How it was run: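 Wild-type HepG2 cells (2,000/well) were allowed to settle for 5 hr at 37 C, 5% CO2, then dosed with compounds in DMSO by pin transfer. After 16 hr at 37 C, CellTiter-Fluor was added and fluorescence read 1 hr later.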

[5] = target: Nuclear receptor subfamily 1 group I member 2 (Homo sapiens) (UniProt O75469); assay: Human pregnane X receptor (PXR) small molecule agonists, qHTS assay (AID 1346982); also: nearly all actives have a fitted effect of over 35% in size; also: potency is read from the fitted curve at half-maximal effect
Nuclear receptor subfamily 1 group I member 2 (Homo sapiens), sequence (O75469 whole entry, looked up): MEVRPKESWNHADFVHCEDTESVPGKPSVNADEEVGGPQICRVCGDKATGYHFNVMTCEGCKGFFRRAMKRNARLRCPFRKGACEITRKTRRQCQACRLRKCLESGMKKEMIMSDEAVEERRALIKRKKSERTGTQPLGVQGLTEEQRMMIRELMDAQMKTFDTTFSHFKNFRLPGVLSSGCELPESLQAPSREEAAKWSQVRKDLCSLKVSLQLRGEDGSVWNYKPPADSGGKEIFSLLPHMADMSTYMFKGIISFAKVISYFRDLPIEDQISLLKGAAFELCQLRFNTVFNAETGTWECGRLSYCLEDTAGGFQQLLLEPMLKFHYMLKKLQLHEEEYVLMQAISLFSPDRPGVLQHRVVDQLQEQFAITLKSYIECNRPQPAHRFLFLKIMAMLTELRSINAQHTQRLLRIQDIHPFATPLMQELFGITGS
How it was run: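 PXR-Luc HepG2 cells (CYP3A4 promoter-driven luciferase) were seeded in medium with 5% charcoal-stripped FBS, left 5 hr at 37 C, then exposed to compounds in DMSO for 24 hr. Luminescence was read after ONE-Glo addition.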

[6] = target: Acetylcholinesterase (Homo sapiens) (UniProt P22303); assay: Acetylcholinesterase (AChE) small molecule antagonists: colormetric cell-based qHTS assay (AID 1347395; calls by dose curve; also: nearly all actives have a fitted effect of over 30% in size)
Acetylcholinesterase (Homo sapiens), sequence (P22303 whole entry, looked up): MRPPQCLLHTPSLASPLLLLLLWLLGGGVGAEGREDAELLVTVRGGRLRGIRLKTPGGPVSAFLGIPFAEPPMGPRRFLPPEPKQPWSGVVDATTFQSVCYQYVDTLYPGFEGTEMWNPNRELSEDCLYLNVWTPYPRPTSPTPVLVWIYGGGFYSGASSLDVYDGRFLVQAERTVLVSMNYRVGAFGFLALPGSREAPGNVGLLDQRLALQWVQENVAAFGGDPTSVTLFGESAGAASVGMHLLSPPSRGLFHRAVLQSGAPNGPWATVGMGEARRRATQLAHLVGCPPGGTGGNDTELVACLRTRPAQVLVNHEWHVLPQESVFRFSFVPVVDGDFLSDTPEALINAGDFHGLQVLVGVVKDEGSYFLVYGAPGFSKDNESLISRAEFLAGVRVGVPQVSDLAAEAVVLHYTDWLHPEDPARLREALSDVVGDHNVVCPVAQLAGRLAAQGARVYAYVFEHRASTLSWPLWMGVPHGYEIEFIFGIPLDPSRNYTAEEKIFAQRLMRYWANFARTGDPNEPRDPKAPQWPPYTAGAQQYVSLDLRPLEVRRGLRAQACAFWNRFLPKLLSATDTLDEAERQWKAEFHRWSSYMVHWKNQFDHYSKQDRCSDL
How it was run: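 Homogeneous whole-cell format. SH-SY5Y cells seeded overnight, dosed with compound (30 min, 37 C, 5% CO2), then given DTNB/acetylthiocholine cocktail for 90 min at 37 C; colorimetric signal.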

[7] = target: Acetylcholinesterase (Homo sapiens) (UniProt P22303); assay: Acetylcholinesterase (AChE) small molecule antagonists: enzyme-based qHTS assay (AID 1347397; calls by dose curve; also: nearly all actives have a fitted effect of over 55% in size); conditions: Potency: AChE enzyme activity inhibition; outcome: AChE enzyme activity inhibition
How it was run: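 Absorbance-based detection of thiocholine with DTNB served as the read-out. Recombinant human AChE was exposed to compound for 30 min at RT before a 10 min RT incubation with acetylthiocholine.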

[8] = target: Acetylcholinesterase (Homo sapiens) (UniProt P22303); assay: Acetylcholinesterase (AChE) small molecule antagonists: fluorescence cell-based qHTS assay (AID 1347398; calls by dose curve; also: nearly all actives have a fitted effect of over 50% in size); conditions: Potency: AChE activity; outcome: AChE activity
How it was run: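 Fluorimetric cell-based assay: intact SH-SY5Y cells, 30 min compound preincubation at 37 C, acetylthiocholine substrate with thiol probe Thiolite Green, 40 min RT development, fluorescence 490/520 nm.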

[9] = target: Acetylcholinesterase (Homo sapiens) (UniProt P22303); assay: Acetylcholinesterase (AChE) small molecule antagonists: enzyme-based qHTS assay with human liver microsomes (AID 1347399; calls by dose curve; also: nearly all actives have a fitted effect of over 60% in size); conditions: Potency: qHTS inhibition; outcome: qHTS inhibition
How it was run: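 Recombinant human AChE (50 mU/mL in the enzyme mix) and human liver microsomes (0.25 mg/mL final) were preincubated with compound and NADPH (0.25 mg/mL final) for 30 min at 37 C. Acetylthiocholine/DTNB was then added; thiocholine was read colorimetrically after 10 min at room temperature.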

[10] = target: Cytochrome P450 2D6 (Homo sapiens) (UniProt P10635); assay: Cytochrome P450 Family 2 Subfamily D Member 6 (CYP2D6) small molecule antagonists: luciferase reporter qHTS assay (AID 1671196); also: nearly all actives have a fitted effect of over 50% in size; also: potency is read from the fitted curve at half-maximal effect
Cytochrome P450 2D6 (Homo sapiens), sequence (P10635 whole entry, looked up): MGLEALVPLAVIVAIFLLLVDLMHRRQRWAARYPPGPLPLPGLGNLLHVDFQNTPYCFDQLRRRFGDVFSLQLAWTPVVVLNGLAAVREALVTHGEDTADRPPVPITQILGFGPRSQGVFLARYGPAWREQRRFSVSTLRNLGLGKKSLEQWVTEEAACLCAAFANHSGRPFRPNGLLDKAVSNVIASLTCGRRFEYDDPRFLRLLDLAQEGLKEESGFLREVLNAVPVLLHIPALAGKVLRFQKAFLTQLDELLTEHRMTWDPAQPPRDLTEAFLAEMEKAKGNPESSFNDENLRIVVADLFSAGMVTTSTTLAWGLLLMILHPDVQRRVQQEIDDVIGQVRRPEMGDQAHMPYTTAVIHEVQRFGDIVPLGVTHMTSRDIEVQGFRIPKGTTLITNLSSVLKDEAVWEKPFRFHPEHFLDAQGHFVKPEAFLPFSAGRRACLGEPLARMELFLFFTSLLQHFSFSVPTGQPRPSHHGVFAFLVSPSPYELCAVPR
How it was run: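 CYP2D6 enzyme–substrate mix was held with compound for 10 min at room temperature, then NADPH regeneration solution was added and the reaction ran 1 h at room temperature. Luciferin product was detected by luminescence after 20 min with detection reagent.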

[11] = target: Cytochrome P450 2C19 (Homo sapiens) (UniProt P33261); assay: Cytochrome P450 Family 2 Subfamily C Member 19 (CYP2C19) small molecule antagonists: luciferase reporter qHTS assay (AID 1671197); also: nearly all actives have a fitted effect of over 65% in size; also: potency is read from the fitted curve at half-maximal effect
Cytochrome P450 2C19 (Homo sapiens), sequence (P33261 whole entry, looked up): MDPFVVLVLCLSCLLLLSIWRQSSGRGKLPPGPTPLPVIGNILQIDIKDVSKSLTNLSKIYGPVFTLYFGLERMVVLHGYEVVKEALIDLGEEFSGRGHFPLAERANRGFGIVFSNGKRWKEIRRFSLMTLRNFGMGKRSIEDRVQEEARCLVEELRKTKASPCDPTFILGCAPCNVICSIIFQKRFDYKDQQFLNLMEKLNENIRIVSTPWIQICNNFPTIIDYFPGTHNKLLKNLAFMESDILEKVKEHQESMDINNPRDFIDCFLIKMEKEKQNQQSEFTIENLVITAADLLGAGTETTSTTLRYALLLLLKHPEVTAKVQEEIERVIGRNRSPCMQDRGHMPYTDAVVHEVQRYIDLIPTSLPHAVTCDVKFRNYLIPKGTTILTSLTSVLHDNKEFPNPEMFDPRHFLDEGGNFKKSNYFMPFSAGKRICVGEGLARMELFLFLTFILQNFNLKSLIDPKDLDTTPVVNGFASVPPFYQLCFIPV
How it was run: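 Relative luminescence units recorded 20 min after the detection reagent stopped a 1 h, 37C CYP2C19 reaction on proluciferin substrate, which was started by NADPH regeneration following 10 min room-temperature compound preincubation; ketoconazole positive control.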

[12] = target: Cytochrome P450 2C9 (Homo sapiens) (UniProt P11712); assay: Cytochrome P450 Family 2 Subfamily C Member 9 (CYP2C9) small molecule antagonists: luciferase reporter qHTS assay (AID 1671198); also: nearly all actives have a fitted effect of over 50% in size; also: potency is read from the fitted curve at half-maximal effect
Cytochrome P450 2C9 (Homo sapiens), sequence (P11712 whole entry, looked up): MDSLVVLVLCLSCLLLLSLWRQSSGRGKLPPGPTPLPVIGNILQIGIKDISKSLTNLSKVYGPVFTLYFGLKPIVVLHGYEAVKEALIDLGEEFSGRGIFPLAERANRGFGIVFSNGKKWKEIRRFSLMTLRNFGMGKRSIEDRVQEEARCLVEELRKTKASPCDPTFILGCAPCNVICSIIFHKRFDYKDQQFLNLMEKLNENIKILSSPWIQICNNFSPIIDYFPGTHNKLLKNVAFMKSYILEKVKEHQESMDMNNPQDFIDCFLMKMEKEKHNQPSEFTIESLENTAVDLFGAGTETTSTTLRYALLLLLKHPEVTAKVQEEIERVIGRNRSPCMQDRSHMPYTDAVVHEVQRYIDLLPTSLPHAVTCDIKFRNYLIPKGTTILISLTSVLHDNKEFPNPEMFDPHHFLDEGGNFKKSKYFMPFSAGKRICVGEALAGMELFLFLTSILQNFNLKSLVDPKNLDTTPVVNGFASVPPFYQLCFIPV
How it was run: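 Enzyme-substrate mix preincubated with compound 10 min at room temperature; reaction started with NADPH regeneration solution, 1 h 37C. Luminescent luciferin product read after 20 min detection reagent.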

[13] = target: Cytochrome P450 1A2 (Homo sapiens) (UniProt P05177); assay: Cytochrome P450 Family 1 Subfamily A Member 2 (CYP1A2) small molecule antagonists: luciferase reporter qHTS assay (AID 1671199); also: nearly all actives have a fitted effect of over 50% in size; also: potency is read from the fitted curve at half-maximal effect
Cytochrome P450 1A2 (Homo sapiens), sequence (P05177 whole entry, looked up): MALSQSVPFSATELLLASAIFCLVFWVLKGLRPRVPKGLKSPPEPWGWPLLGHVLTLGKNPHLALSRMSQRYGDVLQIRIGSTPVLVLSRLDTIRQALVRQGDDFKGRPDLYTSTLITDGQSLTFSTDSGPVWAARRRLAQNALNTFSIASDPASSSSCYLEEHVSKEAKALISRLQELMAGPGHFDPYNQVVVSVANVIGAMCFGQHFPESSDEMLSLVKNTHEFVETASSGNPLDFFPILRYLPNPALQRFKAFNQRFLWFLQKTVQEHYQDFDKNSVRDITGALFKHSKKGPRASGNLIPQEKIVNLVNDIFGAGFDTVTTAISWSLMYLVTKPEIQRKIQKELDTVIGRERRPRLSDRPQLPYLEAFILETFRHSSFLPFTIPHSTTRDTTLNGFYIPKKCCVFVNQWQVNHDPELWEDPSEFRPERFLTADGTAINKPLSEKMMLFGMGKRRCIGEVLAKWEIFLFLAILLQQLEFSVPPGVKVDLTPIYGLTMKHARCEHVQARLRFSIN
How it was run: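 Human CYP1A2 activity measured with a P450-Glo proluciferin substrate; compounds in DMSO preincubated 10 min at room temperature with enzyme-substrate mix, then NADPH regeneration system added for 1 h. Luciferin detection reagent, 20 min, luminescence read.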

[14] = target: Voltage-gated inwardly rectifying potassium channel KCNH2 (Homo sapiens) (UniProt Q12809); assay: Human Ether-a-go-go-Related Gene (hERG) channel small molecule antagonists: fluorescence cell-based qHTS assay (AID 1671200)
How it was run: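 Thallium served as the potassium surrogate; its influx into dye-loaded U2OS cells carrying the channel was measured by fluorescence over 2 min.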

[15] = target: Cytochrome P450 3A4 (Homo sapiens) (UniProt P08684); assay: Cytochrome P450 Family 3 Subfamily A Member 4 (CYP3A4) small molecule antagonists: luciferase reporter qHTS assay (AID 1671201); also: nearly all actives have a fitted effect of over 50% in size; also: potency is read from the fitted curve at half-maximal effect
Cytochrome P450 3A4 (Homo sapiens), sequence (P08684 whole entry, looked up): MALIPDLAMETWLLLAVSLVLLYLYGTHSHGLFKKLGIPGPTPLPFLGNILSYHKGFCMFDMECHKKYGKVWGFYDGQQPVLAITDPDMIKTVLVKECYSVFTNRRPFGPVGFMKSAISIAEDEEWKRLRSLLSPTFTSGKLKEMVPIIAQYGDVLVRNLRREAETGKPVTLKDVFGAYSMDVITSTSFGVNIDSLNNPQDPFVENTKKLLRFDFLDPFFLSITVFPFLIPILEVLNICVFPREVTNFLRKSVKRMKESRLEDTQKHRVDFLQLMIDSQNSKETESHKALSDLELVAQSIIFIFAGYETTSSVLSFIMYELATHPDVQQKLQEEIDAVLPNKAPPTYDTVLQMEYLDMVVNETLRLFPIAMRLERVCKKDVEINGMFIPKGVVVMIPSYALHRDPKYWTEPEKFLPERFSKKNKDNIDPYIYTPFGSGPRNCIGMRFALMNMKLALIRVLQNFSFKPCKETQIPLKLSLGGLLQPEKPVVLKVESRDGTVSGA
How it was run: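 Relative luminescence units after 20 min with luciferin detection reagent served as read-out. Beforehand, CYP3A4 turned over a proluciferin substrate for 1 h at room temperature with NADPH regeneration, following 10 min compound preincubation.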

[16] = target: Nuclear receptor subfamily 1 group I member 2 (Rattus norvegicus) (UniProt Q9R1A7); assay: Rat pregnane X receptor (rPXR) activation by small molecules, qHTS assay (AID 1346983); conditions: rPXR luciferase reporter cells, One-Glo luminescence, 24 h; stronger effect = higher value; also: nearly all actives have a fitted effect of over 20% in size
Nuclear receptor subfamily 1 group I member 2 (Rattus norvegicus), sequence (Q9R1A7 whole entry, looked up): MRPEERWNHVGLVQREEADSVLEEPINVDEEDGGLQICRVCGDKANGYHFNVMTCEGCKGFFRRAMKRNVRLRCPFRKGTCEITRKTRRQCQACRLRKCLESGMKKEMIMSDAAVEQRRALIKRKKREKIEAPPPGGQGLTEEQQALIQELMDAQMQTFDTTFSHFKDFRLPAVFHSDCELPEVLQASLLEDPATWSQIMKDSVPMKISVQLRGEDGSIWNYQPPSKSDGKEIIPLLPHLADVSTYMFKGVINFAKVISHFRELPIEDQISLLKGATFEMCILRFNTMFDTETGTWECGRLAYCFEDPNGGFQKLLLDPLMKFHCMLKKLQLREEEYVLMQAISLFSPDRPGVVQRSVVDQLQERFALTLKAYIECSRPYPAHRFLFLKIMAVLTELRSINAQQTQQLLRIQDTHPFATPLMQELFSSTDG
How it was run: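 Luminescent readout (One-Glo luciferase, 30 min room temperature) followed 24 hr compound treatment at 37 C of rPXR cells plated 2,000 per well and preincubated 5hr; qHTS format with compounds delivered in DMSO.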

[17] = target: Nuclear receptor subfamily 1 group I member 2 (Homo sapiens) (UniProt O75469); assay: CYP3A4 induction through human pregnane X receptor (PXR) by small molecules, qHTS assay (AID 1346984); also: nearly all actives have a fitted effect of over 40% in size
How it was run: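 DPX-2 cells (HepG2 co-transfected with PXR and CYP3A4 promoter-luciferase) treated with compounds 24 h at 37C; luciferin-IPA CYP3A4 substrate 3uM final added for 3 h, then One-Glo; luminescence read. qHTS format.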

[18] = target: Nuclear receptor subfamily 1 group I member 2 (Homo sapiens) (UniProt O75469); assay: Human pregnane X receptor (PXR) activation by small molecules, qHTS assay (AID 1346985); also: nearly all actives have a fitted effect of over 40% in size
How it was run: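 DPX-2 cells (HepG2 co-transfected with a PXR response element and a CYP3A4-promoter luciferase construct) were seeded at 2,000 per well, rested 5 hr at 37C, then exposed to DMSO-dissolved compounds for 24 hr. Activation was read as luciferase luminescence.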
% is scaled to controls: 0 for no effect and ±100 for the full control effect.

O=C1CCCCC1Cl (configuration not stated)
active: Potency [11] 40.4 µM | Potency [13] 36 µM
inactive: outcome [1] | Potency [2] | outcome [3] | Potency [4] | Potency [5] | Potency [6] | Potency [7] | Potency [8] | Potency [9] | Potency [10] | Potency [12] | Potency [14] | Potency [15]

CCCC[N+](=O)[O-]
inactive: outcome [1] | Potency [2] | outcome [3] | Potency [4] | Potency [5] | Potency [6] | Potency [7] | Potency [8] | Potency [9] | Potency [10] | Potency [11] | Potency [12] | Potency [13] | Potency [14] | Potency [15]

C=CCc1cc(OC)c2c(c1)OCO2
active: Potency [5] 36 µM | Potency [10] 23.5 µM | Potency [11] 59 µM | Potency [12] 37.2 µM | Potency [13] 1.87 µM | Potency [15] 4.69 µM
inactive: outcome [1] | Potency [2] | outcome [3] | Potency [4] | Potency [6] | Potency [7] | Potency [8] | Potency [9] | Potency [14]

CCN(CCO)CCn1c(Cc2ccccc2)nc2c1c(=O)n(C)c(=O)n2C
inactive: outcome [1] | Potency [2] | outcome [3] | Potency [4] | Potency [5] | Potency [6] | Potency [7] | Potency [8] | Potency [9] | Potency [10] | Potency [11] | Potency [12] | Potency [13] | Potency [15]

CCOC(=O)CC(SP(=S)(OC)OC)C(=O)OCC (configuration not stated)
active: Potency [11] 178 nM and 436 nM | Potency [12] 1.19 µM and 1.38 µM | Potency [13] 2.24 µM and 1.62 µM
inactive: outcome [1] | Potency [2] | outcome [3] | Potency [4] | max activation [16] 0.377% | Potency [17] | Potency [18] | Potency [7] | Potency [8] | Potency [9] | Potency [10] | Potency [14]
12.2 µM (active) and inactive: Potency [5]

CCN(CC)CCOC(=O)C(O)(c1ccccc1)c1ccccc1
inactive: outcome [1] | Potency [2] | outcome [3] | Potency [4] | Potency [5] | max activation [16] -2.47% | Potency [17] | Potency [18] | Potency [6] | Potency [7] | Potency [8] | Potency [9] | Potency [11] | Potency [13]
active: Potency [10] 3.47 µM

CN1C(=O)COc2c(C(=O)NC3CN4CCC3CC4)cc(Cl)cc21 (configuration not stated)
inactive: outcome [1] | Potency [2] | outcome [3] | Potency [4] | Potency [5] | max activation [16] -0.408% | Potency [17] | Potency [9] | Potency [10] | Potency [11] | Potency [12] | Potency [13] | Potency [14] | Potency [15]

CCC1(c2cccc(O)c2)CCCCN(C)C1 (configuration not stated)
inactive: outcome [1] | Potency [2] | outcome [3] | Potency [4] | Potency [5] | max activation [16] -1.16% | Potency [17] | Potency [18] | Potency [11] | Potency [13] | Potency [14] | Potency [15]
active: Potency [10] 15.5 µM

NC(=O)CS(=O)C(c1ccccc1)c1ccccc1 (configuration not stated)
inactive: outcome [1] | Potency [2] | outcome [3] | Potency [4] | Potency [5] | max activation [16] -0.488% | Potency [17] | Potency [18] | Potency [6] | Potency [7] | Potency [8] | Potency [9] | Potency [12] | Potency [13] | Potency [15]
active: Potency [11] 24.5 µM

ClC1=C(Cl)C2(Cl)C(CBr)CC1(Cl)C2(Cl)Cl (configuration not stated)
inactive: outcome [1] | Potency [2] | outcome [3] | Potency [4] | max activation [16] 0.545% | Potency [17] | Potency [18] | Potency [6] | Potency [7] | Potency [8] | Potency [9] | Potency [10] | Potency [11] | Potency [12] | Potency [13]
48.6 µM (active) and inactive: Potency [5]

CC1NCCOC1c1ccccc1 (configuration not stated)
inactive: outcome [1] | Potency [2] | outcome [3] | Potency [4] | Potency [5] | max activation [16] -1.57% | Potency [17] | Potency [18] | Potency [6] | Potency [7] | Potency [8] | Potency [9] | Potency [11] | Potency [12] | Potency [13] | Potency [14] | Potency [15]

N#CN
inactive: outcome [1] | Potency [2] | outcome [3] | Potency [4] | Potency [5] | max activation [16] 0.661% | Potency [17] | Potency [18] | Potency [6] | Potency [7] | Potency [8] | Potency [9] | Potency [10] | Potency [11] | Potency [12] | Potency [13] | Potency [14] | Potency [15]

CNC(=O)NC(O)C(Cl)(Cl)Cl (configuration not stated)
inactive: outcome [1] | Potency [2] | outcome [3] | Potency [4] | Potency [5] | max activation [16] -4.06% | Potency [17] | Potency [18] | Potency [6] | Potency [7] | Potency [8] | Potency [9] | Potency [10] | Potency [11] | Potency [12] | Potency [15]

N[C@@H]1C[C@H]1c1ccccc1
active: Potency [10] 27.5 µM | Potency [12] 19.5 µM
inactive: outcome [1] | Potency [2] | outcome [3] | Potency [4] | Potency [5] | max activation [16] -1.36% | Potency [17] | Potency [18] | outcome [6] | outcome [7] | outcome [8] | outcome [9]

CC(C)(N)Cc1ccc(Cl)cc1
active: Potency [10] 3.09 µM | Potency [13] 24.5 µM
inactive: outcome [1] | Potency [2] | outcome [3] | Potency [4] | Potency [5] | max activation [16] -1.44% | Potency [17] | Potency [18] | Potency [7] | Potency [8] | Potency [9] | Potency [11] | Potency [12] | Potency [14] | Potency [15]

CC(C)[N+](C)(CCC(C(N)=O)(c1ccccc1)c1ccccc1)C(C)C
active: Potency [10] 0.776 µM | Potency [12] 38.9 µM
inactive: outcome [1] | Potency [2] | outcome [3] | Potency [4] | Potency [5] | max activation [16] 0.796% | Potency [17] | Potency [18] | Potency [6] | Potency [7] | Potency [8] | Potency [9] | Potency [11] | Potency [14]
